# Test results reported in ChEMBL document CHEMBL4513160, “CO-ADD screening of MMV (CH) - Small Polar Library”.
# In all, about 18,000 compounds went through this assay and fewer than 10 showed an effect of 50% or more. These entries were drawn from the full list.
# System: Pseudomonas aeruginosa
# Experiment: Antibacterial activity against Pseudomonas aeruginosa PAO397 [PAO1 d(mexAB-oprM) d(mexCD-oprJ) d(mexEF-oprN) d(mexJKL) d(mexXY) d(opmH)] (CO-ADD:GN_211); MIC in CAMBH media using NBS plates, by OD(600)
# Assay type: functional
# Settings: Concentration 300 ug.mL-1, ASSAY_TEST Inhibition of Bacterial Growth, detection method Absorption (OD600), MEDIA CAMHB, plate type 384well, CORNING #3640, time 18 hr
row,Compound,Inhibition [%]
1,CS(=O)(=O)N1CCCC(C(=O)Nc2cccnc2O)C1 (configuration not stated),14.72
2,CS(=O)(=O)CC1(CNc2cccc(C(F)(F)F)n2)CC1,-21.2
3,O=C1CCC(=O)N1CCSc1ccc2ccccc2n1,-6.71
4,N#Cc1ncc(Cl)cc1Cl,28.39
5,CC(C)C(=O)Nc1ccc(N2CCOCC2)nc1,4.38
6,CC(=O)N1CCCn2nc(-c3cccnc3)cc2C1,11.49
7,CC1CN(c2cc(CN)ccn2)CCO1 (configuration not stated),10.77
8,COCCCOc1cnc(C#N)cn1,-8.76
9,Fc1ccccc1CN1CCn2ccnc2C1,-12.72
10,COCCNS(=O)(=O)C1CCCCC1,-6.37
11,CN(c1ccccc1C(N)=O)S(=O)(=O)c1cccs1,-71.82
12,CCC(C)NC(=O)N1CCCN(C2CC2)CC1 (configuration not stated),16.96
13,CCC(C(=O)Nc1ccccc1)N1CCS(=O)(=O)CC1 (configuration not stated),18.51
14,CC(C)C(=O)NCc1ccnc(-n2cccn2)c1,10.08
15,COCCCn1c(SC2CCCCNC2=O)n[nH]c1=O (configuration not stated),-25.74
16,CC(=O)NCc1cn2c(C)cccc2n1,-5.3
17,CNC(=O)c1ccc(C)c(NC(=O)c2ccco2)c1,-0.03
18,CCOCC(=O)N(C)Cc1cccc2cnccc12,-38.69
19,Cc1c(NC(=O)c2cnccn2)cccc1C(N)=O,2.03

row,Compound,Inhibition [%]
1,NCC(O)CN1CCc2ccccc2C1 (configuration not stated),-6.8
2,Cc1ccc(NC(=O)NC2(CCO)CCOCC2)s1,-4.26
3,Cc1cc(CO)ccc1N1CCOCC1,6.45
4,Cn1cccc1CNCCNC(=O)c1ccn[nH]1,-19.28
5,OCCCNc1cccc(Cl)c1-n1cccn1,-33.42
6,Cc1ccnc(NCCS(=O)(=O)NCC2CCC2)c1,-18.59
7,NS(=O)(=O)CC1CCCN1CCSc1ccccc1 (configuration not stated),-5.99
8,OC(CNc1ncc(Cl)cc1F)CN1CCOCC1 (configuration not stated),11.06
9,NC(=O)CCC1CCNCC1,-8.79
10,COCCNC(=O)NCCc1ccc(C)c(OC)c1,7.38
11,NC(=O)NC(=O)CCNS(=O)(=O)c1ccccc1Cl,13.15
12,Cc1nn(C)c(C)c1CCC(=O)NC1CCCNC1=O (configuration not stated),6.16
13,CN1CCCC(CCN)C1 (configuration not stated),8.27
14,CC1CCCN(Cc2cc(=O)n(C)c(=O)n2C)C1 (configuration not stated),8.23
15,CC(C)c1ccn(CC(=O)NC2CC2)n1,1.75
16,Cc1cc(N(C)C)nc(N2CCCC2C(=O)N(C)C)n1 (configuration not stated),-8.5
17,CN1CCC(CN(C)S(=O)(=O)c2ccccc2)CC1,-25.1
18,CN(Cc1ccccc1)C(=O)NC1CCCCNC1=O (configuration not stated),-2.06
